We go through 17 compounds from PubChem BioAssay.

SMILES strings stand for the structures. Active and inactive are the calls of the source. The rule behind the calls is not given here.

This assay concerns Botulinum neurotoxin type F light chain protease (Clostridium botulinum). Put plainly: Clostridium botulinum type F light chain protease inhibitors, microsphere substrate cleavage, validation (AID 588459). As to conditions: multiplex microsphere protease substrate cleavage assay, flow cytometry; at 10 µM; stronger effect = higher value. For orientation: A flow cytometer gives signals particle by particle.
By inhibition is commonly meant the relative decrease from the control value, in per cent. For `Nc1nc(Cl)nc2c1ncn2[C@@H]1O[C@H](CO)[C@@H](O)[C@H]1O`, the inhibition was 3.3% (inactive).

Turning to `N/C(=N\OC(=O)c1cccc(Br)c1)c1ccncc1`, the inhibition was 0.8% (inactive).

As for `O=C(O)CCn1cnc2ccccc2c1=O`, the inhibition was 1.4% (inactive).

On to `NC(N)=N/N=C/c1ccc(OS(=O)(=O)c2ccccc2)cc1`, for which the inhibition is -5.1% (inactive).

In the case of `Oc1[nH]c2ccccc2c1C1=NCCCC1`, the inhibition is 3.8% (inactive).

For the compound `O=C(NCC1CCCCN1)c1cc(OCC(F)(F)F)ccc1OCC(F)(F)F` (configuration not stated), the inhibition is -0.8% (inactive).

For the compound `CC(C)OC(=O)C1C(=O)CC(C)(O)C(C(=O)OC(C)C)C1c1cccc(O)c1` (configuration not stated), the inhibition is 3.9% (inactive).

As to `COC(=O)c1[nH]c2ccccc2c1NC(=O)CN1CCN(C/C=C/c2ccccc2)CC1`, the inhibition was -2.6% (inactive).

Consider `O=C(C1CCCCC1)N1CC(=O)N2CCc3ccccc3C2C1` (configuration not stated), for which the inhibition is -2.5% (inactive).

Take `COC1CCCCC1Nc1ccc(C)c(C)c1` (configuration not stated): the inhibition is 1.5% (inactive).

Consider `COc1ccc2[nH]c(=O)c(CNC3CCCCC3)cc2c1`, for which the inhibition is -1.7% (inactive).

As to `O=C(N1CCCCC1)C1(c2ccccc2)CCOCC1`, the inhibition was 1.7% (inactive).

`C#CCN1C(=O)C(O)(c2c(C)[nH]c3ccccc23)c2ccccc21` (configuration not stated): the inhibition was 0.4% (inactive).

`Cc1nc(-c2coc3c(CN(C)C)c(O)ccc3c2=O)cs1`: the inhibition was -2.2% (inactive).

As to `CCOC(=O)N1CCc2[nH]c3ccc(C)cc3c2C1`, the inhibition is -1.2% (inactive).

For the compound `O=C(Nc1ccc(N2CCOCC2)cc1)c1ccc(-c2ccccc2[N+](=O)[O-])o1`, the inhibition was -2.6% (inactive).

On to `CC1(C)CC(CC(=O)Nc2nccs2)(c2ccccc2)CCO1` (configuration not stated), for which the inhibition is 3.8% (inactive).
